# Assay outcomes as filed in PubChem.
# Sampled rows, rich in hits. Any-hit rate of the full collection: about 1.2%.
# AMA1 RON2 block: qHTS for Inhibitors of AMA1-RON; Towards Development of Antimalarial Drug Lead: Primary Screen; Plasmodium falciparum AMA1 (3D7) - RON2 peptide interaction; AlphaScreen AMA1-biotinylated RON2 peptide binding; Potency, µM (series often up to 58.2 µM), for inactives: top-dose activity change, negative = inhibition, actives largely listed as inhibitors; 360,000 tested, 0.2% active; AID 720542, 2013;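 further: 0% = vehicle wells and -100% = peptide control; nearly all actives have a fitted effect of over 45% in size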
#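 AMA1 (3D7) with his tag at 25 nM final met compounds first, then biotinylated RON2 peptide at 25 nM; detection used donor plus acceptor beads, 10 µg/mL apiece, read by AlphaScreen after 30 min at room temperature.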
# LmPK inh: qHTS Assay for Inhibitors of Leishmania Mexicana Pyruvate Kinase (LmPK). 290,000 tested, 0.37% active. Potency, µM (doses to about 57.5 µM), without a hit: at the highest dose activity change, negative = inhibition, actives largely listed as inhibitors. AID 1721, 2009. Q27686. purified LmPK, Kinase-Glo ATP luminescence, 1 h; further: on the % scale 0 is the no-effect control and ±100 the full control effect
# Target sequence (Q27686 whole entry, looked up): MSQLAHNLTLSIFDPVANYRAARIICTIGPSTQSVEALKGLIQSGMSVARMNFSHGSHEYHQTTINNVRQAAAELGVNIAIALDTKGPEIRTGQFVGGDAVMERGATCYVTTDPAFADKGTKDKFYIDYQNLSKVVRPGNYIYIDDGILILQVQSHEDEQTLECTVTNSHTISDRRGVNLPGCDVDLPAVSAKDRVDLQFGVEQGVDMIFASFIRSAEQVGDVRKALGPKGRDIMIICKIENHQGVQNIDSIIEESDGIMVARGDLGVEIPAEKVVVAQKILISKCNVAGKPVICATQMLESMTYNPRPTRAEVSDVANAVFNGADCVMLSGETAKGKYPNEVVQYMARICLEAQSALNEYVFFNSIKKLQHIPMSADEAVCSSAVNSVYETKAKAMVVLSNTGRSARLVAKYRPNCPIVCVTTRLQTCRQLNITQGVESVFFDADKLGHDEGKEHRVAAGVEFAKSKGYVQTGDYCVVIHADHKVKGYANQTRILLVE
#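 ATP generated from ADP (0.1 mM) and PEP (0.5 mM) by 0.1 nM LmPK over 1 h at room temperature (pH 7.2 imidazole buffer) was detected by coupled luciferase luminescence. Values were normalized to uninhibited and no-enzyme wells.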
# NS1 function inh: qHTS Assay for Inhibitors of Influenza NS1 Protein Function. AID 2326, 2010. 270,000 tested, 0.4% active. Potency, µM (doses to about 46.1 µM), inactives show at the highest dose activity, positive = more growth; calls by dose curve; further: actives are rising curves; nearly all actives have a fitted effect of over 50% in size
#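 S. cerevisiae expressing influenza A NS1, grown in glucose, washed, then diluted 1:100 into pH 6.0 -URA galactose medium with 23 nl compound. Growth recovery read as OD600; NS1-free strain serves as control.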
# Giardia FBPA inh-1: qHTS Assay for Inhibitors of Fructose-1,6-bisphosphate Aldolase from Giardia Lamblia. A8B2U2. purified Giardia FBPA. Potency, µM (top dose mostly 59.6 µM), inactives show top-dose activity, negative = inhibition, actives largely listed as inhibitors. 290,000 tested, 0.71% active; further: on the % scale 0 is the no-effect control and ±100 the full control effect; nearly all actives have a fitted effect of over 55% in size
# Target sequence (A8B2U2 whole entry, looked up): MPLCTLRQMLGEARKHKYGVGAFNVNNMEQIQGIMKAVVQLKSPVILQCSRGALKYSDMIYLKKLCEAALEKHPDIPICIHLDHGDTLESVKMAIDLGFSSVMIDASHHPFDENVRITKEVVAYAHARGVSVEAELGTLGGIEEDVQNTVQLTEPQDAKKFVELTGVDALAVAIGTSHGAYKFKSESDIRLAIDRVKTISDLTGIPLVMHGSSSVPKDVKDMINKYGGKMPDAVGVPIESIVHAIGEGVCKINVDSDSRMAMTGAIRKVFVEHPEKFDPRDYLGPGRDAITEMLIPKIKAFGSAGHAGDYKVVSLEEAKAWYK
#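 Giardia FBPA (40 nM reagent) was preincubated 10 min at RT with compound (up to 57.5 uM final), then substrate plus GAPDH/TPI/NAD/arsenate coupling system with diaphorase/resazurin was added; resorufin fluorescence (525/598 nm) was read after 20 min.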
# TbPYK inhibitor: qHTS of Trypanosoma Brucei Inhibitors | pyruvate kinase (Trypanosoma brucei), Q57TT1 | TbPYK enzyme, Kinase-Glo Plus ATP luminescence, 45 min | AID 624173, 2012 | 410,000 tested, 0.12% active | Potency, µM (top dose mostly 76.8 µM), for inactives: at the top dose activity, negative = inhibition, usual class: inhibitors; further: on the % scale 0 is the no-effect control and ±100 the full control effect; nearly all actives have a fitted effect of over 50% in size
#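 In this concentration-response screen, enzyme-free wells defined baseline while DMSO plates tracked drift. Each reaction combined TbPYK, substrate, compound and 130 uM ADP for 45 min at room temperature. Kinase-Glo Plus luminescence gave the signal.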
# Giardia growth: qHTS Assay for Inhibitors of Fructose-1,6-bisphosphate Aldolase from Giardia Lamblia: Giardia lamblia growth inhibition; shares compounds with Giardia FBPA inh-1; Giardia lamblia trophozoite growth inhibition; Potency, µM (doses to about 57.5 µM), inactives show at the highest dose activity change, negative = inhibition, usual class: inhibitors; 1,500 tested, 5% active;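 further: trophozoites exposed to compound for 48 h at 37 °C; on the % scale 0 is the no-effect control and ±100 the full control effect; nearly all actives have a fitted effect of over 70% in size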
# Mammal cell tox: qHTS Assay for Inhibitors of Fructose-1,6-bisphosphate Aldolase from Giardia Lamblia: Mammalian cellular toxicity. shares compounds with Giardia FBPA inh-1. mammalian cell viability counter-screen, qHTS. Potency, µM (highest dose often 57.5 µM), for the others: top-dose viability change, negative = toxicity, actives largely listed as inhibitors. 1,500 tested, 4% active. AID 2786, 2010;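 further: Chinese hamster ovary cells used as mammalian cytotoxicity surrogate; viability measured as cellular ATP by luminescence; compound exposure lasted 48 h before reading; on the % scale 0 is the no-effect control and ±100 the full control effect; nearly all actives have a fitted effect of over 60% in size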
# Giardia FBPA inh-2: qHTS Assay for Inhibitors of Fructose-1,6-bisphosphate Aldolase from Giardia Lamblia: Primary screen confirmation | shares compounds with Giardia FBPA inh-1 | purified Giardia aldolase enzyme activity, qHTS | Potency, µM (doses to about 57.5 µM), without a hit: at the top dose activity change, negative = inhibition, actives largely listed as inhibitors | 1,500 tested, 5% active; further: on the % scale 0 is the no-effect control and ±100 the full control effect; nearly all actives have a fitted effect of over 45% in size
# Rabbit aldolase: qHTS Assay for Inhibitors of Fructose-1,6-bisphosphate Aldolase from Giardia Lamblia: Rabbit FBPA Selectivity; shares compounds with Giardia FBPA inh-1; Rabbit muscle FBPA enzyme inhibition, selectivity counter-screen; Potency, µM (doses to about 57.5 µM), for inactives: at the highest dose activity, negative = inhibition, hits mostly inhibitors; 1,500 tested, 4% active; AID 2794, 2010; further: on the % scale 0 is the no-effect control and ±100 the full control effect; nearly all actives have a fitted effect of over 60% in size
# GAPDH coupling: qHTS Assay for Inhibitors of Fructose-1,6-bisphosphate Aldolase from Giardia Lamblia: Coupling assay counterscreen confirmation | shares compounds with Giardia FBPA inh-1 | GAPDH coupling enzyme counterscreen, biochemical, qHTS | Potency, µM (titrated, usually from 57.5 µM), for inactives: top-dose activity change, negative = inhibition, actives largely listed as inhibitors | 1,500 tested, 6% active; further: on the % scale 0 is the no-effect control and ±100 the full control effect; nearly all actives have a fitted effect of over 55% in size
# Numbers without * were called inactive; ? = inconclusive; / = no result shown; [ ] = another dose, or the depositor's remark. Unless noted, the call rests on the fitted dose curve; in most records, active means well fitted curve in the direction sought with a large enough effect; inconclusive means small, poorly fitted or top-dose-only effect, or another doubt; inactive means no such curve, though single readings can be large; an effect the other way counts as inactive or inconclusive. Potency means the concentration at half of the fitted maximal effect.
SMILES,AMA1 RON2 block,LmPK inh,NS1 function inh,Giardia FBPA inh-1,TbPYK inhibitor,Giardia growth,Mammal cell tox,Giardia FBPA inh-2,Rabbit aldolase,GAPDH coupling
CC1CCc2c(sc(NC(=O)C3c4ccccc4Oc4ccccc43)c2C(N)=O)C1 (stereo unspecified),6.3%,0.8%,14.1%,-0.4%,-12.4%,/,/,/,/,/
CO[C@@H]1[C@@H](OC2OC(C)C(OC3CC(C)(O)C(O)C(C)O3)C(N(C)C)C2O)[C@@H](CC=O)C[C@@H](C)[C@@H](OC2CCC(N(C)C)C(C)O2)/C=C/C=C/C[C@@H](C)OC(=O)C[C@H]1OC(C)=O (stereo partly specified),/,/,/,/,0.9%,/,/,/,/,/
CSCCC(NS(=O)(=O)c1ccc2c(c1)oc(=O)n2C)C(=O)N1CCN(c2cccc(Cl)c2)CC1 (stereo unspecified),/,/,/,/,-1.2%,/,/,/,/,/
Cc1ccc(O)c(N=Cc2cccs2)c1,-9.0%,0.9%,-9.7%,19.9µM*,2.6%,2.5%,12.9%,35.5µM*,39.8µM*,50.1µM*
Brc1ccc(CN2CCN(Cc3c[nH]c4ccccc34)CC2)cc1,-25.9%,-9.2%,-1.3%,14.1µM*,5.2%,20µM*,-8.2%,-3.7%,1.4%,1.0%
Cc1nn(C)c2c1c(-c1ccccc1)cc(=O)n2Cc1ccccc1C#N,/,/,/,/,3.4%,/,/,/,/,/
COc1ccc(-c2nc3c(c4c2C[C@H](c2ccccc2)OC4)CN(S(=O)(=O)c2ccc(C)cc2)CC3)c(C)c1,/,-2.7%[11.5 µM],/,1.5%[12.9 µM],/,/,/,/,/,/
Nc1cc2nc3ccccc3oc-2cc1=O,-2.6%,-2.3%,-64.2%,17.7µM*,-9.3%,-5.3%[10.4 µM],-14.2%,?,-22.6%,?
CC#CC[C@@H](C)[C@@H](O)/C=C/[C@H]1[C@H]2c3cccc(CCCC(=O)O)c3O[C@H]2C[C@@H]1O,/,/,/,/,-3.2%,/,/,/,/,/
O=C(NC1CCCCC1)c1cccnc1C(=O)O,-2.7%,0.8%,9.3%,5.61µM*,12.7%,10.3%,6.0%,6.2%,10.5%,13.1%
COc1ccccc1OCC#CCNC1CCCCC1C (stereo unspecified),-3.8%,0.5%,-4.9%,1.58µM*,-8.2%,22.0%[38.3 µM],12.2%,2.5%,16.7%,3.3%
CN(Cc1ccccc1)C(=S)NC(=O)c1cccs1,57.1%,-0.1%,-63.3%,12.6µM*,?,?,-20.4%,2.5%,8.4%,12.6%
CCCCn1c(NS(=O)(=O)c2ccccc2)c(C(=O)OCC)c2nc3ccccc3nc21,-1.8%,-0.6%,-28.4%,0.446µM*,2.0%,-7.3%[38.3 µM],-4.6%,?,-25.2%,39.8µM*
CCOc1ccccc1CN1CCC(N2CCOCC2)CC1,-24.6%,-4.7%,4.0%,8.91µM*,-7.1%,20.6%[38.3 µM],-13.3%,?,12.7%,-8.5%
Cc1cccc(/C=N/n2c(-c3ccccn3)n[nH]c2=S)c1,/,10.2%,10.1%,-17.1%,/,/,/,/,/,/
Cc1ccc(/C=N/NC(=O)c2ccco2)cc1,19.7%,?,-5.6%,-2.8%,-4.4%,/,/,/,/,/
COc1ccc(-c2n[nH]c(=S)n2-c2ccccc2C)cc1OC,52.9%,?,13.7%,3.6%,?,/,/,/,/,/
O=C(C[n+]1ccccc1)Nc1c(Cl)cc(Cl)cc1Cl,2.3%,-3.4%,13.1%,12.6µM*,-0.2%,24.0%,-5.7%,7.2%,8.4%,9.2%
N#CCc1ccc(NC(=O)c2ccc(S(=O)(=O)N3CCOCC3)cc2)cc1,22.0%,-3.2%,18.0%,/,-4.8%,/,/,/,/,/
O=[N+]([O-])c1ccc(S(=O)Cc2ccccc2)c([N+](=O)[O-])c1 (stereo unspecified),-1.7%,/,/,/,3.1%,/,/,/,/,/
S=c1[nH]nc(-c2ccccn2)n1/N=C/c1ccccc1,5.6%,4.4%,13.1%,-25.9%,?,/,/,/,/,/
COC(=O)Nc1sc2c(c1C(N)=O)CCC(C)C2 (stereo unspecified),0.0%,0.5%,-3.0%,8.89µM*,-21.9%,-13.8%[38.3 µM],8.3%,?,?,?
CSc1ccc(CN2CCC(N3CC(C)OC(C)C3)CC2)cc1 (stereo unspecified),-6.2%,-2.0%,-4.6%,?,-7.7%,/,/,/,/,/
CO/N=C(/C(=O)N[C@@H]1C(=O)N2C(C(=O)OC(C)OC(C)=O)=C(COC(N)=O)CS[C@H]12)c1ccco1 (stereo partly specified),/,/,/,/,0.0%,/,/,/,/,/
COc1ccc(Nc2ccnc3ccccc23)cc1,-3.2%,7.5%,-6.1%,-11.5%,0.8%,/,/,/,/,/
SMILES,AMA1 RON2 block,LmPK inh,NS1 function inh,Giardia FBPA inh-1,TbPYK inhibitor,Giardia growth,Mammal cell tox,Giardia FBPA inh-2,Rabbit aldolase,GAPDH coupling
Cc1[nH]nc2c1C(c1ccc(O)cc1)C1=C(CC(C)(C)CC1=O)N2 (stereo unspecified),9.0%,12.7%,1.6%,0.0%,2.2%,/,/,/,/,/
Nc1[nH]c(=O)nc2c1ncn2[C@H]1O[C@@H](CO)[C@@H](O)[C@@H]1O,/,/,0.0%,/,/,/,/,/,/,/
Cc1c(Br)c(=O)oc2c(Br)c(O)c(O)cc12,-1.0%,4.2%,16.6%,?,-3.9%,-4.7%[38.3 µM],-20.2%,?,?,-4.8%
CC[C@H](C(=O)[C@H](C)[C@H](O)[C@H](C)CCc1ccc(C)c(O)c1C(=O)O)[C@H]1O[C@](CC)([C@@H]2CC[C@@](O)(CC)[C@H](C)O2)C[C@H]1C,/,/,/,2.0%[21.7 µM],/,/,/,/,/,/
COc1cc(OC)c(OC)cc1CN1CCCC(C(=O)N2CCCC2)C1 (stereo unspecified),-13.4%,4.8%,-1.9%,28.2µM*,-0.5%,26.1%,3.8%,1.5%,1.6%,7.4%
Cc1ccc(NCN2C(=O)C3C4C=CC(C4)C3C2=O)cc1 (stereo unspecified),22.4%,0.8%,-1.1%,-0.1%,?,/,/,/,/,/
CN(CCC#N)C(=S)NC(=O)c1ccc(S(=O)(=O)N2CCOCC2)cc1,97.1%,2.6%,/,15.8µM*,-12.8%,8.4%,-1.1%,6.1%,8.6%,15.1%
Cn1c(=O)c2ccccc2n2c(=S)[nH]nc12,-4.4%,0.6%,0.5%,15.8µM*,-8.6%,22.7%,10.8%,12.2%,2.5%,9.1%
